# Assay results taken from PubChem BioAssay AID651871 (Sanford-Burnham Center for Chemical Genomics, 2012).
# Values joined by “and” are separate entries in the source; they are usually repeats but may differ in a detail not shown here. Equal values may be shown once.
# Tested on: HL-1
# Experiment: protection of cardiomyocytes from stress damage, SAR follow-up, cell-based, panel, H9c2 and HL-1, ATP luminescence, set 2 (AID 651871);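 further: cells exposed to stressor for 2 h before ATP readout; reference of the scale not given here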
# Details: H9c2/HL-1 cardiomyocytes, 2-deoxyglucose stress, with 2-deoxyglucose, run 4, at 79 µM (top of the series)
row,Compound,activity (protection/inhibition)
1,COc1ccc2c(c1OC)C(=O)N1c3ccccc3C(=O)N(Cc3cccc(Cl)c3Cl)C21 (stereo not drawn),33.5% and -8.11%
2,COc1ccc2nc(-c3cc(OC)c(OC)c(OC)c3)cc(C(=O)NCC(=O)Nc3ccc(C(C)=O)cc3)c2c1,68.7%
3,CCOC(=O)c1cccc(NC(=O)CNC(=O)c2cc(-c3cc(OC)c(OC)c(OC)c3)nc3ccccc23)c1,54.1%
